Reference: the supplement of paper PMC3545927
The list shows a part of the results. The true hit rate is not given.

B1: HC2217 (peptide)
chain: CAEVVTSSWVAGNASASA
B2: HC1841 (peptide)
chain: CANTPCSGSWAGNASASA
B3: HC1756 (peptide)
chain: CAMEECSQGLAGNASASA
B4: HC1920 (peptide)
chain: CATTPCSGCWAGNASASA
B5: HC84 (peptide)
chain: CAVVCLSMSYAGNASASA
B6: HC544 (peptide)
chain: CASFLVFFCFAGNASASA
B7: HC541 (peptide)
chain: CAGTHGLVSFAGNASASA
B8: FS-2992 (peptide)
chain: CARLKRQVTEAGNASASA
B9: FS-2219 (peptide)
chain: CARLKRALDFAGNASASA
B10: FS-3227 (peptide)
chain: CARLKRQPCAAGNASASA
B11: FS-1907 (peptide)
chain: CARLKRVEDQAGNASASA
B12: HC833 (peptide)
chain: CAVLATATPPAGNASASA
B13: FS-2413 (peptide)
chain: CAREDRAVRDAGNASASA
B14: FS-2204 (peptide)
chain: CARDARMSDAAGNASASA
B15: FS-1075 (peptide)
chain: CARSVRSTRDAGNASASA
B16: FS-2821 (peptide)
chain: CARSVRFISNAGNASASA
B17: FS-2328 (peptide)
chain: CARDARSVRDAGNASASA
B18: FS-384 (peptide)
chain: CATNHRIFRSAGNASASA
B19: FS-703 (peptide)
chain: CAQMHRKFRSAGNASASA
B20: HC594 (peptide)
chain: CARGGRDAVIAGNASASA
B21: FS-1397 (peptide)
chain: CARGGRIFRSAGNASASA
B22: FS-581 (peptide)
chain: CACHLRRFRSAGNASASA
B23: FS-327 (peptide)
chain: CAFLWRSFRSAGNASASA
B24: HC2078 (peptide)
chain: CAVVCCSMTYAGNASASA
B25: FS-2896 (peptide)
chain: CARCDRDNTEAGNASASA
B26: FS-3012 (peptide)
chain: CARNRRLVSDAGNASASA
B27: FS-1912 (peptide)
chain: CARNRRGAITAGNASASA
B28: FS-3011 (peptide)
chain: CARNRRHVTEAGNASASA
B29: FS-3010 (peptide)
chain: CARNRRALRDAGNASASA
B30: FS-709 (peptide)
chain: CARNRRHHRDAGNASASA
B31: FS-2909 (peptide)
chain: CAREDRGAYTAGNASASA
B32: HC1482 (peptide)
chain: CACFDSTVTEAGNASASA
B33: HC1479 (peptide)
chain: CAFSYDTRCFAGNASASA
B34: HC2105 (peptide)
chain: CALDVVCCSMAGNASASA
B35: HC330 (peptide)
chain: CARIPQAILDAGNASASA
B36: FS-2049 (peptide)
chain: CARNRRVAEAAGNASASA
B37: HC1002 (peptide)
chain: CAVGRVVLSGAGNASASA
B38: FS-2733 (peptide)
chain: CARNRRSILDAGNASASA
B39: FS-560 (peptide)
chain: CARNRRHPRSAGNASASA
B40: FS-2577 (peptide)
chain: CARNRRSLSGAGNASASA
B41: FS-2048 (peptide)
chain: CARNRRTHEFAGNASASA
B42: HC1160 (peptide)
chain: CALMPQLPGIAGNASASA
B43: HC1306 (peptide)
chain: CAPDYNPPLVAGNASASA

Target: furin, P09958
Sequence (P09958 whole entry): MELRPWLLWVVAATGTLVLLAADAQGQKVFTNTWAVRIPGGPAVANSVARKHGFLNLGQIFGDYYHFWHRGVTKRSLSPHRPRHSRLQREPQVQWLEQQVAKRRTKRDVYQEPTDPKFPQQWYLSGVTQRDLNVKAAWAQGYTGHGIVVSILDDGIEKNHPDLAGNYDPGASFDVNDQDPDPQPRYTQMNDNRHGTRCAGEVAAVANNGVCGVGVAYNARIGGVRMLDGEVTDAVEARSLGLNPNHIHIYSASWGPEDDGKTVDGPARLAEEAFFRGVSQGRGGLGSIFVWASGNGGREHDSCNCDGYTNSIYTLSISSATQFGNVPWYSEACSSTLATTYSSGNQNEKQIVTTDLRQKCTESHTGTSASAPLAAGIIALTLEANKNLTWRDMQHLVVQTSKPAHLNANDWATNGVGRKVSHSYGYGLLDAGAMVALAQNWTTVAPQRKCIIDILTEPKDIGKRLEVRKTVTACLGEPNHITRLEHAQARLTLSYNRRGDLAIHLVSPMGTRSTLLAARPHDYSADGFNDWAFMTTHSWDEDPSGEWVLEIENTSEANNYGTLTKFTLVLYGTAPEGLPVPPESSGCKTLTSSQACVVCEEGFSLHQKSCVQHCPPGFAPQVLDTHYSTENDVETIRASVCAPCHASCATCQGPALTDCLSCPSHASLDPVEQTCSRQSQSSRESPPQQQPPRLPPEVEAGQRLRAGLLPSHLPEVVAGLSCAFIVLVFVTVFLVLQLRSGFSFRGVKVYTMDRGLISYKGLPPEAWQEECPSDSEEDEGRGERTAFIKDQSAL
Experiment: furin cleavage Z-score vs untreated control; higher = more cleavage, active = 3.5 or more, inactive = 1 or less, 8 variable residues between constant flanks
Method in brief: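 Magnetic beads held 8-mer peptides by the N-terminus, each fused to a cDNA oligonucleotide, and purified furin was added for 7.5, 15 or 30 min. Released DNA was sequenced after PCR adapter tagging. The cleavage Z-score is the log count relative to furin-free reactions, lowess-adjusted and divided by median absolute deviation.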
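Note: purified furin at 1:10 enzyme:substrate in 50 mM HEPES pH 7.5.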

| Sequence | furin cleavage Z-score (7.5 min) | furin cleavage Z-score (15 min) | furin cleavage Z-score (30 min) |
| --- | --- | --- | --- |
| B1 | 0.949 (inactive) | 3.4 | -0.0256 (inactive) |
| B2 | -0.658 (inactive) | -0.9 (inactive) | -0.678 (inactive) |
| B3 | 0.411 (inactive) | 1.43 | 1.65 |
| B4 | -0.899 (inactive) | -0.942 (inactive) | -0.88 (inactive) |
| B5 | 0.288 (inactive) | -0.622 (inactive) | -0.642 (inactive) |
| B6 | -1.06 (inactive) | -0.337 (inactive) | -0.101 (inactive) |
| B7 | 1.37 | 0.474 (inactive) | 1.36 |
| B8 | 11.3 (active) | 12 (active) | 11.2 (active) |
| B9 | 6.13 (active) | 7.48 (active) | 7.29 (active) |
| B10 | 0.299 (inactive) | -0.962 (inactive) | -0.478 (inactive) |
| B11 | -1.61 (inactive) | 0.449 (inactive) | -0.817 (inactive) |
| B12 | -0.698 (inactive) | -1.92 (inactive) | -0.599 (inactive) |
| B13 | -1.11 (inactive) | 0.317 (inactive) | -0.31 (inactive) |
| B14 | -1.21 (inactive) | 0.407 (inactive) | 0.769 (inactive) |
| B15 | 9.44 (active) | 11 (active) | 9.05 (active) |
| B16 | -2.17 (inactive) | -0.565 (inactive) | 1.32 |
| B17 | 2.71 | 4.77 (active) | 5.93 (active) |
| B18 | 1.71 | 2.99 | 5.79 (active) |
| B19 | 6.07 (active) | 8.69 (active) | 6.07 (active) |
| B20 | 0.336 (inactive) | 0.26 (inactive) | 0.331 (inactive) |
| B21 | 7.37 (active) | 8.25 (active) | 7.16 (active) |
| B22 | -0.297 (inactive) | -0.28 (inactive) | 0.354 (inactive) |

| Sequence | furin cleavage Z-score (7.5 min) | furin cleavage Z-score (15 min) | furin cleavage Z-score (30 min) |
| --- | --- | --- | --- |
| B23 | -0.934 (inactive) | -0.656 (inactive) | -0.629 (inactive) |
| B24 | -0.433 (inactive) | 0.0813 (inactive) | -0.381 (inactive) |
| B25 | -0.96 (inactive) | -0.486 (inactive) | -1.77 (inactive) |
| B26 | 0.716 (inactive) | 3.37 | 2.68 |
| B27 | 5.06 (active) | 6.46 (active) | 7.54 (active) |
| B28 | 12.2 (active) | 12.5 (active) | 9.58 (active) |
| B29 | 7.62 (active) | 8.24 (active) | 7.01 (active) |
| B30 | 8.79 (active) | 10.1 (active) | 7.04 (active) |
| B31 | -0.191 (inactive) | 0.288 (inactive) | -1.31 (inactive) |
| B32 | 0.967 (inactive) | -0.854 (inactive) | -1.23 (inactive) |
| B33 | -0.0881 (inactive) | -0.998 (inactive) | 0.0108 (inactive) |
| B34 | -0.768 (inactive) | -1.48 (inactive) | -0.867 (inactive) |
| B35 | -0.397 (inactive) | 0.0404 (inactive) | 0.351 (inactive) |
| B36 | 2.16 | 3.37 | 3.98 (active) |
| B37 | -0.201 (inactive) | 2.15 | -1.8 (inactive) |
| B38 | 6.77 (active) | 9.44 (active) | 8.76 (active) |
| B39 | 11.3 (active) | 13.7 (active) | 8.58 (active) |
| B40 | 5.26 (active) | 5.66 (active) | 6.3 (active) |
| B41 | -0.109 (inactive) | -0.137 (inactive) | 0.595 (inactive) |
| B42 | 1.4 | 1.95 | 0.83 (inactive) |
| B43 | 0.58 (inactive) | -1.42 (inactive) | -0.164 (inactive) |
